# High-throughput results as filed in PubChem BioAssay.
# HIF-2a inh – HIF-2a inhibition | 360,000 tested, 0.72% active | inhibition, % at 18.8 µM | AID 624352 | 786-0 RCC cells HIF-2a reporter, luciferase luminescence, overnight;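 active = inhibition of the luminescence signal of 40% or more relative to plate controls, in a single-dose primary screen at 18.75 µM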
# TRPM1 prom inh – MITF TRPM1 promoter inhibition in SK-MEL-5 cells; SK-MEL-5 TRPM1 promoter luciferase, 24 h; inhibition, % at 12.5 µM; 330,000 tested, 0.83% active; AID 488899;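 active = mean inhibition across replicates of 60% or more, whatever share of single replicates reaches that level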
# Shn3 3UTR inh – reduces Shn3 3'UTR luciferase signal in osteoblasts. AID 588674. Clone20 osteoblast Shn3 3'UTR firefly luciferase, 24 h. 360,000 tested, 0.52% active. inhibition, % at 12.5 µM;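 active = mean inhibition of at least 75% with every replicate also reaching 75%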
# KKLEB cytotox – CF airway cell cytotoxicity counter-screen | KKLEB CF airway cells viability, ATPlite luminescence, overnight; hits give low values; cells stimulated with P. aeruginosa culture filtrate | activity change (cytotoxicity), % at 5 µM | 360,000 tested, 0.36% active;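 active = corrected activity change at or below -50% at 5 µM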
# CF NFkB inh – blocks PAF-induced NF-kB reporter in cystic fibrosis cells; KKLEB NF-kB-GFP reporter, GFP fluorescence overnight; inhibition, % at 5 µM; 360,000 tested, 0.86% active;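 active = at least 50% inhibition at 5 µM, scaled per plate between neutral and stimulator controls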;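 also: PAF is a Pseudomonas aeruginosa culture filtrate used as stimulus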
# Peg3 prom inh – inhibitors of Peg3 promoter. inhibition, % at 20 µM. 360,000 tested, 1.7% active. HeLa PEG-Prom luciferase reporter, luminescence, overnight;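 active = inhibition of at least 50% at 20 µM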
# A number is an active result; i = inactive; nt = not tested or not shown. The list is not random: actives were taken first. Their share in the collection is about 2.7%.
SMILES,HIF-2a inh,TRPM1 prom inh,Shn3 3UTR inh,KKLEB cytotox,CF NFkB inh,Peg3 prom inh
NS(=O)(=O)c1ccc(NC(=O)COC(=O)c2cnc(Cl)c(Cl)c2)cc1,i,i,i,i,i,i
COc1c(C(=O)NNC(=O)c2ccccc2)csc1Br,i,i,i,i,i,i
COc1ccc(CC(=O)NNC(=O)c2cc(C)[nH]n2)cc1,i,i,i,i,i,62
CCN=C1S/C(=C\c2cn(C(C)=O)nc2-c2ccccc2)C(=O)N1CC,i,i,i,i,i,i
CN1CCN(c2ccc(-c3cc(NC=O)c4ncc(-c5ccccc5)n4c3)cc2)CC1,i,nt,i,i,i,79
O=C(N/N=C(\c1ccccc1)c1cccnc1)c1ccc(O)cc1,i,i,i,i,i,i
COc1cc(-c2ccc3sc(-c4ccsc4)c(C#CCO)c3c2)cc(OC)c1OC,i,i,i,i,i,56
CN1CCN(NC(=O)c2cc(-c3cccc(Cl)c3)nc3ccccc23)CC1,i,i,i,i,i,i
Cc1nc2nc(C)c(CCC(=O)O)c(C)n2n1,i,i,i,i,i,i
O=C1/C(=C/c2ccccc2)SC(=S)N1C1CCS(=O)(=O)C1 (centres undefined),i,i,i,i,i,i
CN(C)S(=O)(=O)c1cccc(-c2nn(-c3ccccc3)cc2/C=C2\SC(=S)NC2=O)c1,i,i,i,i,53,60
COc1ccc(C(=O)N2CCN(C(=O)C3CCCO3)CC2)cc1[N+](=O)[O-] (centres undefined),i,i,i,i,i,i
O=C(NCCC1CCCCN1S(=O)(=O)c1ccc(Cl)cc1)C(=O)NCc1ccncc1 (centres undefined),i,i,i,i,i,i
C/C(=N\NC(=O)c1cc(C)nc2ccccc12)c1ccncc1,i,i,i,i,i,i
N=c1n(CCN2CCCCC2)c2ccccc2n1CC(O)c1cccc(Br)c1 (centres undefined),i,i,i,i,i,109.8
CC(=Cc1ccccc1)C=C1SC(=S)N(CCCC(=O)Nc2ccc(C(=O)O)cc2)C1=O,i,nt,i,i,i,i
CC1C(=O)N(Cc2cn(Cc3ccco3)nn2)CCS(=O)(=O)N1Cc1ccc(-c2ccccc2Cl)cc1 (centres undefined),i,nt,i,i,i,i
CN(Cc1ccc(N(C)C)cc1)C(=O)c1cc2ccccc2o1,i,i,i,i,i,i
O=C1NC(=S)S/C1=C\c1cc2ccccc2nc1N1CCCCC1,i,i,nt,i,54.9,i
COc1ccc(NC(=O)c2ccc(NC(=O)COC(=O)c3cnc(C)cn3)cc2)cc1,i,i,i,i,i,i
COc1ccc(CCNC(=O)c2ccc(-c3cccc([N+](=O)[O-])c3)o2)cc1OC,i,i,i,i,i,i
COc1ccc(-c2cc(=O)oc3c(C)c(OC(C)C(C)=O)ccc23)cc1 (centres undefined),i,i,i,i,i,52
COc1ccc(Nc2cc(C)nc(N3CCN(C(=O)c4ccc5c(c4)OCO5)CC3)n2)cc1,i,i,i,i,i,i
CCOC(=O)C1=C(C)NC(C)=C(C(=O)OCC)C1C(=O)OCC(=O)NCc1ccco1,i,i,95.9,i,i,i
Cc1ccccc1Nc1nc(N)nc(COC(=O)c2ccc([N+](=O)[O-])o2)n1,i,i,i,i,i,i
SMILES,HIF-2a inh,TRPM1 prom inh,Shn3 3UTR inh,KKLEB cytotox,CF NFkB inh,Peg3 prom inh
C/C(=N\NC(=O)COc1ccc(C(C)(C)C)cc1)c1cc2ccccc2o1,i,i,i,-58,i,i
O=C(COC(=O)CNC(=O)C1CCCCC1)Nc1ccccc1OC(F)F,i,i,i,i,i,i
CCOC(=O)N1C(=O)NC(=O)C1c1ccc(Cl)cc1 (centres undefined),i,i,i,i,i,i
O=C(CCl)Nc1ccccc1C(=O)Nc1ccc2c(c1)OCO2,i,i,i,i,i,i
Cn1c(N)c(N2CCCCC2)c(=O)n(CC(=O)Nc2cccc(C#N)c2)c1=O,i,i,i,i,i,i
O=C(O)Cc1ccc(S(=O)(=O)N2CCCC2)s1,i,i,i,i,i,i
COCCN(C(=O)COC(=O)C1CCC(C(C)(C)C)CC1)c1c(N)n(Cc2ccccc2)c(=O)[nH]c1=O (centres undefined),i,i,87.8,i,i,i
OC1(c2cccc(C(F)(F)F)c2)CCN(c2ncnc3c2[nH]c2ccc(F)cc23)CC1,i,i,89,i,i,105
O=C(c1nc2ccc(Cl)cn2c1CNCCc1cnccn1)N1CCCCCCC1,i,i,i,i,i,i
Cc1ccc(CCNC(=O)c2nnc(CS(=O)(=O)c3ccccc3)o2)cc1,i,i,i,i,i,62.4
O=C1CC(C(=O)N2CCN(c3ccccc3)CC2)CN1Cc1ccccc1 (centres undefined),i,i,i,i,i,i
Nc1ncnc2c1ncn2[C@@H]1O[C@H](CNCc2ccc(-c3cc(C(F)(F)F)ccc3Cl)o2)[C@@H](O)[C@H]1O,i,i,i,i,i,i
O=C(OCC(=O)N1CCCC1=O)c1ccc(Cl)cc1[N+](=O)[O-],i,i,i,i,i,i
O=C(Nc1ccccc1)c1nc[nH]c1C(=O)NCCN(CCNC(=O)c1[nH]cnc1C(=O)Nc1ccccc1)CCNC(=O)c1[nH]cnc1C(=O)Nc1ccccc1,i,i,i,i,i,i
Cc1cc2nc(NCCCO)n(CC(=O)c3cc(C(C)(C)C)c(O)c(C(C)(C)C)c3)c2cc1C,i,i,i,i,i,94
CCN1/C(=C/c2ccc3cc(C)ccc3[n+]2C)Sc2ccc3sccc3c21,42.4,77.3,91.2,i,i,110.6
O=C(NC(c1ccc(-c2ccccc2)cc1)c1cnccn1)C1CCN(CCOc2ccc(F)cc2)CC1 (centres undefined),i,nt,i,i,i,50
COc1ccc(C(=O)c2coc3c2C(=O)C(=O)c2ccccc2-3)cc1,i,i,i,i,i,i
Cc1c(CCOC(=O)CC23CC4CC(CC(C4)C2)C3)sc[n+]1CC(=O)c1ccc(Br)cc1,i,i,94,i,i,i
COc1ccccc1NS(=O)(=O)c1cccc(C(=O)N/N=C/c2ccc([N+](=O)[O-])o2)c1,i,86.1,i,i,i,i
Cc1cc(-c2cccnc2)c(C#N)c(SCc2cccc(F)c2)n1,i,i,i,-61.8,54.4,i
O=C(Cn1c(COc2ccccc2)nc2ccccc21)Nc1cc(Cl)ccc1Cl,i,i,i,i,i,54
COCc1c(C#N)c(NCCc2ccc(F)cc2)nc(C)c1[N+](=O)[O-],i,i,i,i,i,i
Cc1cccc2sc(NNC(=O)c3ccc(S(=O)(=O)N4CCCC(C)C4)cc3)nc12 (centres undefined),i,i,i,i,i,68
CC(=O)NC1=NC(=O)/C(=C/c2cn(C(C)=O)nc2-c2ccccc2)S1,i,i,i,i,57.1,i
